Drawing on PubChem BioAssay (NCATS), this text covers max response, Potency and outcome for 40 molecules.

Several values for one entry are separate records, joined by “and”; a condition that tells them apart may be missing. Identical values can stand only once. Results filed as inconclusive are left out. Values without a mark were called inactive. Activity calls are given as the source filed them. The call rests on the fitted dose curve; in most records, active means well fitted inhibition curve with a large enough effect; inconclusive means small, poorly fitted or top-dose-only effect; inactive means flat fitted curve, though single readings scatter.
On the % scale 0 is the no-effect control and ±100 the full control effect; potency means the concentration at half of the fitted maximal effect.

The assay relates to KB-3-1. Description: Cytotoxic Profiling of Annotated Libraries Using Quantitative High-Throughput Screening (AID 1296008). Further: nearly all actives have a fitted effect of over 60% in size. The following applies: Five cell lines viability, CellTiter-Glo ATP luminescence, 48-72 h; max response: hits give low values. The source says: Cell-based phenotypic screening is a commonly used approach to discover biological pathways, novel drug targets, chemical probes and high-quality hit-to-lead molecules. Many hits identified from high-throughput screening campaign are ruled out through a series of follow-up potency, selectivity/specificity, and cytotoxicity assays. Prioritization of molecules with little or no cytotoxicity for a more in-depth downstream evaluation influence the future direction of projects, so cytotoxicity profiling of the screening libraries at early stage is essential for increasing the likelihood of candidate success. […] For the annotated library, we also examined the primary targets and mechanistic pathways regularly associated with cell death. To our knowledge, this is the first study to use high-throughput screening to profile large libraries for cytotoxicity assessment in both normal and cancer cell lines. In summary, the results generated here constitutes a valuable resource for the scientific community and provides insight on identifying cytotoxic compounds with particular mechanisms of action, and prioritizing compounds with suitable cytotoxicity profile for further evaluation.
A pintool (Kalypsys) was used to transfer 23 nL of compound solution to the 1536-well assay plates. After 48 or 72 hr incubation at 37 degree Celsius, 5% CO2 and 95% humidity, 2.5 uL of CellTiter-Glo (Promega) was dispensed into each well using a dispenser (Aspect Automation, St. Paul, MN) with solenoid valves (Lee Valves, Westbrook CT). Plates were left at room temperature for 10 min before imaging the ATP-coupled luminescence using a ViewLux microplate imager (PerkinElmer, Waltham, MA).
In general terms: ATP-based viability assays read luminescence as a measure of living cells.
As for `COc1ccc(CCCN2CCC(COC(c3ccccc3)c3ccccc3)CC2)cc1`, the max response is -17.2%. As to `O=C(O)CSc1cc(NS(=O)(=O)c2ccc(Br)cc2)c2ccccc2c1O`, the Potency is 18.4 µM (active). In the case of `COc1cc2[nH]c(C)c(CCN3CCN(c4ccccc4)CC3)c2cc1OC`, the max response was -9.43%.

Take `CCCC(=O)O[C@]1(C(=O)COC(=O)CC)[C@@H](C)C[C@H]2[C@@H]3CCC4=CC(=O)C=C[C@]4(C)[C@@]3(F)[C@@H](O)C[C@@]21C`: the max response is -7.8%. Still for that read-out and setting: the value for `CSCC[C@H](NC(=O)[C@H](Cc1ccc(OS(=O)(=O)O)cc1)NC(=O)[C@@H](N)CC(=O)O)C(=O)NCC(=O)N[C@@H](Cc1c[nH]c2ccccc12)C(=O)N[C@@H](CCSC)C(=O)N[C@@H](CC(=O)O)C(=O)N[C@@H](Cc1ccccc1)C(N)=O` was -5.26% and -10.7%. The same measure, in the same setting: the value for `COc1ccc(-c2csc(NC(=O)[C@H]3CCCCN3S(=O)(=O)c3ccc(C)cc3)n2)cc1` was -25.1%; that for `C[C@H]1C[C@H]2[C@@H]3CCC4=CC(=O)C=C[C@]4(C)[C@@]3(F)[C@@H](O)C[C@]2(C)[C@@]1(O)C(=O)CCl` was -8.19%. On the same count and under the same terms, the value for `Cc1c(O)cc2c(c1C)O[C@](C)(CCC[C@H](C)CCC[C@H](C)CCCC(C)C)CC2` was -6.57%. On to `C=C1[C@@H](OC(C)=O)CC[C@@]2(C)[C@@H](OC(C)=O)[C@H](OC(C)=O)C3=C(C)C[C@H](OC(=O)C(C)CC)[C@@H]([C@@H](OC(C)=O)[C@H]12)C3(C)C` (stereo not given in full), for which the Potency was 2.43 µM (active). In the case of `C=CC(C)(O)CC/C=C(\C)C(=O)OC1C(O)C(CO)OC(OC(=O)C23CCC(C)(C)CC2C2=CCC4C5(C)CCC(OC6OC(COC7OCC(OC(C)=O)C(O)C7OC7OC(COC(C)=O)C(O)C(O)C7OC(C)=O)C(O)C(O)C6OC6OCC(O)C(O)C6O)C(C)(C)C5CCC4(C)C2(C)C(O)C3O)C1OC1OCC(OC2OCC(O)C(OC3OCC(O)C(O)C3O)C2O)C(O)C1O` (stereo not given), the max response was -19.5%. Take `O=C(CCl)Nc1cccc(NC2=NS(=O)(=O)c3ccccc32)c1`: the Potency was 14.6 µM (active).

`Nc1ncnc2c1c(-c1ccc(Cl)cc1)nn2-c1cccc(-c2cnnn2Cc2cccc(-c3ccccc3)c2)c1`: the max response is -15.9%.

Regarding `CCN(CC)C(=O)C(c1ccccc1)N1CCN(c2ccc(NC(=O)c3ccccc3-c3cccnc3)cc2F)CC1` (stereo not given), the call was inactive. Regarding `O=C(Nc1ccc(C(F)(F)F)cn1)N1CCN(c2ncccc2C(F)(F)F)CC1`, the max response is -14.9%. Take `CC(C)(F)CC(NC(c1ccc(-c2ccc(S(C)(=O)=O)cc2)cc1)C(F)(F)F)C(=O)NC1(C#N)CC1` (stereo not given): the result was inactive. For `Cc1c(C2=CCN(C(=O)N(C)C(C)C)CC2)nnn1-c1cccnc1F`, the max response is 7.23%.

`CCNc1nc(Nc2cc(F)c(C(=O)N3CCOCC3)cc2OC)ncc1C(F)(F)F`: the max response is -21.3%. Still for that read-out and setting: the value for `c1ccc2c(CCC3CCNCC3)c[nH]c2c1` was -10.3%.

`C=C1C(OC2OC(CO)C(O)C(O)C2O)CC2C(C)(C)C(O)CCC2(C)C1CC/C(C)=C\COC(=O)CC(=O)O` (stereo not given): the molecule was called inactive. In the case of `O=C(Nc1ccnc(NC(=O)C2CC2)c1)c1c(Cl)cccc1Cl`, the Potency was 20.6 µM (active). With `C=C1C(=O)O[C@@H]2[C@H]3C(C)=CC(=O)C3=C(C)[C@@H](OC(=O)/C(C)=C\C)[C@H](O)[C@@H]12`, the max response is 5.28%. Still for that read-out and setting: the same measure for `O=C(O)c1cc2ccccc2c(Cc2c(O)c(C(=O)O)cc3ccccc23)c1O`: -8.98%. Turning to `C[C@@H]1O[C@@H](O[C@H]2[C@H](OC(=O)[C@]34CCC(C)(C)C[C@H]3C3=CCC5[C@@]6(C)C[C@H](O)[C@H](O[C@@H]7O[C@H](C(=O)O)[C@@H](O)[C@H](O)[C@H]7O)[C@@](C)(CO)C6[C@H](O)C[C@@]5(C)[C@]3(C)C[C@H]4O)O[C@@H](CO)[C@@H]2O)[C@H](O)[C@H](O)[C@H]1O[C@@H]1OC[C@@H](O)[C@H](O[C@H]2OC[C@](O)(CO)[C@H]2O)[C@H]1O` (stereo not given in full), the max response was -0.0365%.

Take `O=P(O)(O)C(Sc1ccc(Cl)cc1)P(=O)(O)O`: the max response is 2.09%. On the same count and under the same terms, the same measure for `Fc1ccc(N2CCN(CCC3OCCc4ccccc43)CC2)cc1` (stereo not given): -21.6%. Same read-out and setting: the value for `CCCc1cc(C)n(C)c(=O)c1CN(C)C(=O)c1cc(-c2ccc(N3CCN(C(C)C)CC3)nc2)cc2c1cnn2C(C)C` was 4.77%.

With `C=C1C(=O)OC2/C=C(\C)CC/C=C(\C)CC(OC(C)=O)C12` (stereo not given), the max response is 3.33%.

Turning to `CC1=C(C(=O)OC2CCCCC2)C(c2ccc([N+](=O)[O-])cc2)C2=C(CC(C)(C)CC2=O)N1` (stereo not given), the max response was -12%. Regarding `CC(=O)O[C@@H]1C2=C(O)C(=O)[C@](C)(OC(C)=O)C(=O)C2=CO[C@@]12O[C@@H](C)CC[C@H]2OC(C)=O`, the result was inactive. Take `CNCCC(c1cccs1)c1ccc(O)c2ccccc12` (stereo not given): the max response was 6.48%. The same measure, in the same setting: the same measure for `CC(C)CCNC(=O)[C@H](CC(C)C)NC(=O)[C@H]1O[C@@H]1C(=O)O`: 2.67%. Take `C=C(C)C1CC(O)C(C)C12CC(O)C1(C)OC1C2O` (stereo not given): the Potency was 3.66 µM (active).

Regarding `CC(C)c1ccc(-c2cc(=O)c3ccccc3o2)cc1`, the max response is -3.41%. Still for that read-out and setting: the value for `O=C(Nc1cccc(C(F)(F)F)c1)Nc1ccc(Br)cc1-c1nn[nH]n1` was 7.51%.

`Cc1ccc(N2CCN(CCC3NC(=O)c4ccccc43)CC2)cc1C` (stereo not given): the max response is -2.29%. For the molecule `CON=C1C[C@]2(C[C@@H]3C[C@@H](C/C=C(\C)C[C@@H](C)/C=C/C=C4\CO[C@@H]5[C@H](O)C(C)=C[C@@H](C(=O)O3)[C@]45O)O2)O[C@H](/C(C)=C/C(C)C)[C@H]1C`, the Potency was 20.6 µM (active). Take `COC(=O)/C=C/C=C/C(=O)OC1C=C2COC(=O)C2(O)C2(C)CCCC(C)(C)C12` (stereo not given): the max response was 4.64%.

As to `Cc1ccc(C2(C(=O)N3CCC(n4nc(-c5ccccc5)oc4=O)CC3)CC2)cc1`, the max response is -8.37%. The same measure, in the same setting: the same measure for `CC1(C)CCC(C)(C)c2cc(C#Cc3ccc(C(=O)O)cc3)ccc21`: -2.7%; for `COc1ccc(NC(=O)c2ccc(C(=N)N(C)C)cc2)c(C(=O)Nc2ccc(Cl)cn2)c1`: 2.86%.
